Laboratory results taken from PubChem BioAssay.
The source made the active and inactive calls.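 How the source made its calls: active means fluorescence slope higher than the sample average by over 3 SD (cut at about -0.22 in these data, passing the limit was not always enough); inactive means the rest.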

biological target: Voltage-gated potassium channel subunit beta-2 (Rattus norvegicus) (UniProt P62483); assay: KvBeta enzyme negative modulators, primary screen, biochemical, NADPH fluorescence (AID 622); conditions: recombinant KvBeta, 4-cyanobenzaldehyde reduction, at 10 µM, stronger effect = higher value;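 further: slope of raw intensity against log time taken from 70 to 1610 s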
Sequence (P62483 whole entry, looked up): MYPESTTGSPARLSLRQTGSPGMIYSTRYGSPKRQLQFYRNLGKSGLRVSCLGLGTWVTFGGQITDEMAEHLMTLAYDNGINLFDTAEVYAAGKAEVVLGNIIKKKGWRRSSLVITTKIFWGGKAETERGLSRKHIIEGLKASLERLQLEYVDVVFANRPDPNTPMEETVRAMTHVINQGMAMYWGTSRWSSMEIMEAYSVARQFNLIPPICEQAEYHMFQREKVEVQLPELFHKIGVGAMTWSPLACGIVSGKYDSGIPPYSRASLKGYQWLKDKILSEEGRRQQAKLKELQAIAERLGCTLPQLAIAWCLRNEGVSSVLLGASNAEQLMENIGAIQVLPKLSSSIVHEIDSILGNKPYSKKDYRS

Fluorescence slope, inactive:
CN(C(=O)CSc1nc2c(c(=O)[nH]1)CCCC2)C1CCCCC1 -0.504
CCc1cc2c(NCCC(=O)O)ncnc2s1 -0.562
CC(C)(C)C(=O)Oc1cc(N)n(S(=O)(=O)c2ccccc2)n1 -0.52
CC(C)CCNC(=O)NC(=O)CSc1nnc(-c2ccccc2Br)o1 -0.458
O=C1c2cccnc2C(O)N1Cc1ccc(F)cc1 (centres undefined) -0.354
Cc1cccn2c(=O)c3cc(C#N)c(=O)n(CCCN4CCOCC4)c3nc12 -0.153
Nc1cc(C(=O)O)ccc1Nc1ccccc1 -0.557
CCn1c(Cc2ccc(OC)cc2)nnc1SCC(=O)Nc1cccc(C(=O)OC)c1 -0.469
COCCNC(=O)c1ccc2c(c1)nc(C)n2-c1cccc(F)c1 -0.572
Cc1ccc2cc(CN(CC(C)C)C(=O)C3CCCO3)c(=O)[nH]c2c1 (centres undefined) -0.565
CCn1c(=S)sc2nc(C)sc21 -0.598
O=C(OCCCN1C(=O)c2ccccc2C1=O)c1ccco1 -0.482
Cc1ccc(-c2nn(C)c(=O)c3ccccc23)cc1S(=O)(=O)N1CCOCC1 -0.511
OCc1nc2ccccc2n1CC(O)Cn1ccc2ccccc21 (centres undefined) -0.577
O=C(c1cnsn1)N1CCN(c2ccccn2)CC1 -0.45
Cc1ccccc1CSCC(=O)c1c(N)n(C)c(=O)n(C)c1=O -0.475
CCC(=O)N1CCc2cc(OC)c(OC)cc2C1COc1ccc(C(=O)OC)cc1 (centres undefined) -0.543
O=C(Cn1nnc(-c2cccc(C(F)(F)F)c2)n1)NC(=O)NCc1ccco1 -0.44
CCN(CC)S(=O)(=O)c1ccc(C(=O)Oc2ccc3c(c2)OCO3)cc1 -0.477
COc1ccccc1NC(=O)c1ccc(NC(=O)CSc2nnnn2C)cc1 -0.385
CCOc1ccc(NC(=O)CN(C)S(=O)(=O)c2cccs2)cc1 -0.587
COc1ccc(-n2c(SCC(=O)Nc3ccc(C(=O)O)cc3)nnc2-c2cccs2)cc1 -0.451
COc1cccc2cc(C(=O)Nc3cccnc3N3CCOCC3)c(=O)oc12 -0.573
COc1cc(NC(=O)c2cc(-n3cnnc3)ccc2Cl)cc(OC)c1 -0.479
